Laboratory results reported in PubChem BioAssay (Tox21).
Inconclusive results are not listed. Activity calls are given as the source filed them. Unless noted, the call rests on the fitted dose curve; in most records, active means well fitted curve in the direction sought with a large enough effect in the repeat runs; inconclusive means weak or mixed curves; inactive means no such curve, though single readings can be large; an effect the other way counts as inactive or inconclusive.

Legend:
[1] = qHTS assay to test for compound auto fluorescence at 535 nm (green) in HEK293 cells (AID 720680)
[2] = qHTS assay to test for compound auto fluorescence at 460 nm (blue) in HEK293 cell free culture (AID 720681)
How it was run: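 Blue fluorescence (Ex 405/Em 460 nm, triamterene-equivalent) was read immediately after pin transfer of compound or DMSO into medium (DMEM, 10% FBS) without cells.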

[3] = qHTS assay to test for compound auto fluorescence at 535 nm (green) in HEK293 cell free culture (AID 720682)
How it was run: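 Intrinsic compound fluorescence is measured in culture medium containing 10% FBS, with excitation at 485 nm and detection at 535 nm, referenced to fluorescein.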

[4] = qHTS assay to test for compound auto fluorescence at 590 nm (red) in HEK293 cell free culture (AID 720683)
How it was run: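 Red-channel autofluorescence of compounds in culture medium (DMEM, 10% FBS), no cells, measured at 540/590 nm. Rose Bengal sodium is the reference fluorophore for equivalence.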

[5] = qHTS assay to test for compound auto fluorescence at 590 nm (red) in HepG2 cell free culture (AID 720684)
How it was run: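 Steps: dispense MEM/10% FBS medium, no cells; pin compound or DMSO vehicle; read red channel, Ex/Em 540/590 nm. Output given as Rose Bengal sodium equivalents.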

[6] = qHTS assay to test for compound auto fluorescence at 460 nm (blue) in HepG2 cell free culture (AID 720685)
How it was run: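 Compound (23 nL) or DMSO pinned into cell-free MEM with 10% FBS; blue fluorescence read at 405/460 nm excitation/emission, expressed as auto-fluorescence equivalency to triamterene.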

[7] = qHTS assay to test for compound auto fluorescence at 460 nm (blue) in HepG2 cells (AID 720687)
How it was run: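 Blue-channel autofluorescence (Ex/Em 405/460 nm, triamterene-equivalent) was measured after 1 hr compound exposure at 37 C, 5% CO2. Cells were HepG2, plated overnight at 37 C in MEM plus 10% FBS.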

[8] = qHTS assay to identify small molecule antagonists of the glucocorticoid receptor (GR) signaling pathway - cell viability counter screen (AID 720693); further: nearly all actives have a fitted effect of over 55% in size
[9] = qHTS assay for identifying genotoxic compounds that show differential cytotoxicity against isogenic chicken DT40 cell lines with known DNA damage response pathways - wild type cell line (AID 743012); further: nearly all actives have a fitted effect of over 60% in size
How it was run: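 Parental DNA repair-proficient DT40 cells, 300 per well, were pre-incubated ~0.5 h at 37 C/5% CO2, pin-dosed with compounds in DMSO, then incubated 40 h. Viability was read as CellTiter-Glo luminescence after 30 min at room temperature.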

[10] = qHTS assay for identifying genotoxic compounds that show differential cytotoxicity against isogenic chicken DT40 cell lines with known DNA damage response pathways - Rev3 mutant cell line (AID 743014); further: nearly all actives have a fitted effect of over 55% in size
[11] = qHTS assay for identifying genotoxic compounds that show differential cytotoxicity against isogenic chicken DT40 cell lines with known DNA damage response pathways - Rad54/Ku70 mutant cell line (AID 743015); further: nearly all actives have a fitted effect of over 60% in size
[12] = qHTS assay to identify small molecule antagonists of the androgen receptor (AR) signaling pathway - cell viability counter screen (AID 743033; further: nearly all actives have a fitted effect of over 45% in size)
[13] = target: Androgen receptor (Homo sapiens) (UniProt P10275); assay: qHTS assay to identify small molecule antagonists of the androgen receptor (AR) signaling pathway (AID 743035; active means well fitted inhibition curve with a large enough effect in the signal ratio in the repeat runs, not every such curve was filed as active; the % refers to the signal ratio)
Chain of Androgen receptor (Homo sapiens) (P10275 whole entry, looked up): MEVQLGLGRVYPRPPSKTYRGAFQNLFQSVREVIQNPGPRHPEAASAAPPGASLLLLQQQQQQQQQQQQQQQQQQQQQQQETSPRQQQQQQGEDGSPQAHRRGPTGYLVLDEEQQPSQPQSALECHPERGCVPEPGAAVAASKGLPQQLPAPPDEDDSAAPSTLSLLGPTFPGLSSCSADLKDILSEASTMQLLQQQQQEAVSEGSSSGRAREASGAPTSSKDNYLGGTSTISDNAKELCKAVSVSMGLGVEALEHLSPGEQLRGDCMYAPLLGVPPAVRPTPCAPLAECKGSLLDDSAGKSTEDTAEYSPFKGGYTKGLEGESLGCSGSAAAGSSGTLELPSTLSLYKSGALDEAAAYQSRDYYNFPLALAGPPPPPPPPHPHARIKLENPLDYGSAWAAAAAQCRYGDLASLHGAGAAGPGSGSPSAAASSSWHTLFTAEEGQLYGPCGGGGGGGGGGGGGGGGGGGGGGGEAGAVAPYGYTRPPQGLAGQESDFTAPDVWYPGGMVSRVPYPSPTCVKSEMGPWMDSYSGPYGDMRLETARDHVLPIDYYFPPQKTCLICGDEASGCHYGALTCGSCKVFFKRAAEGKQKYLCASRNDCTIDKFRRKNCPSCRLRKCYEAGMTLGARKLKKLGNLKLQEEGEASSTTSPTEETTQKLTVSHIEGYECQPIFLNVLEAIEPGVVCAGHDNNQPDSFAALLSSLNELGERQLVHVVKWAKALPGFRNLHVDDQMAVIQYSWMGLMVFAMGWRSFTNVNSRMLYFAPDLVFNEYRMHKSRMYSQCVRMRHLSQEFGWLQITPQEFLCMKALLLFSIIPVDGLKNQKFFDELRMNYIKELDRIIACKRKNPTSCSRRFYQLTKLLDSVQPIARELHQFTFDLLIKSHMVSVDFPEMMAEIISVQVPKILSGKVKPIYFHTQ
How it was run: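 HEK293 cells stably carrying a UAS-driven beta-lactamase reporter (AR-UAS-bla GripTite) were plated for 4 h at 37C, then given compound and the agonist R1881 and incubated 16 h. Reporter activity was read by LiveBLAzer B/G FRET fluorescence after 2 h at room temperature.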

[14] = target: Androgen receptor (Homo sapiens) (UniProt P10275); assay: qHTS assay to identify small molecule agonists of the androgen receptor (AR) signaling pathway using the MDA cell line (AID 743040; further: nearly all actives have a fitted effect of over 20% in size)
How it was run: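 Cells plated, 5 h at 37C/0% CO2; compound or DMSO pinned; 16 h at 37C; ONE-Glo added; luminescence measured after 30 min at room temperature. Reporter line: MDA-kb2 with MMTV-luciferase responsive to AR and GR.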

[15] = qHTS assay to identify small molecule antagonists of the androgen receptor (AR) signaling pathway using the MDA cell line - cell viability counter screen (AID 743041; further: nearly all actives have a fitted effect of over 45% in size)
How it was run: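 Cells were plated at 3,000 per well and left 5 h. Compounds in DMSO were then pinned in, followed by R1881. After 16 h at 37C, CellTiter-Fluor fluorescence gave viability.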

[16] = target: Androgen receptor (Homo sapiens) (UniProt P10275); assay: qHTS assay to identify small molecule antagonists of the androgen receptor (AR) signaling pathway using the MDA cell line (AID 743042; further: nearly all actives have a fitted effect of over 55% in size)
How it was run: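 Antagonist mode: compounds plus R1881 agonist added to MDA-kb2 AR-luc cells, incubated 16 h at 37C. Luciferase reporter luminescence quantified, with multiplexed CellTiter-Fluor readout for cell viability.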

[17] = qHTS assay to test for compound auto fluorescence at 535 nm (green) in HepG2 cell free culture (AID 720686)
[18] = target: Glucocorticoid receptor (Homo sapiens) (UniProt P04150); assay: qHTS assay to identify small molecule agonists of the glucocorticoid receptor (GR) signaling pathway (AID 720691; active means well fitted activation curve with a large enough effect in the signal ratio in the repeat runs, not every such curve was filed as active; the % refers to the signal ratio)
Chain of Glucocorticoid receptor (Homo sapiens) (P04150 whole entry, looked up): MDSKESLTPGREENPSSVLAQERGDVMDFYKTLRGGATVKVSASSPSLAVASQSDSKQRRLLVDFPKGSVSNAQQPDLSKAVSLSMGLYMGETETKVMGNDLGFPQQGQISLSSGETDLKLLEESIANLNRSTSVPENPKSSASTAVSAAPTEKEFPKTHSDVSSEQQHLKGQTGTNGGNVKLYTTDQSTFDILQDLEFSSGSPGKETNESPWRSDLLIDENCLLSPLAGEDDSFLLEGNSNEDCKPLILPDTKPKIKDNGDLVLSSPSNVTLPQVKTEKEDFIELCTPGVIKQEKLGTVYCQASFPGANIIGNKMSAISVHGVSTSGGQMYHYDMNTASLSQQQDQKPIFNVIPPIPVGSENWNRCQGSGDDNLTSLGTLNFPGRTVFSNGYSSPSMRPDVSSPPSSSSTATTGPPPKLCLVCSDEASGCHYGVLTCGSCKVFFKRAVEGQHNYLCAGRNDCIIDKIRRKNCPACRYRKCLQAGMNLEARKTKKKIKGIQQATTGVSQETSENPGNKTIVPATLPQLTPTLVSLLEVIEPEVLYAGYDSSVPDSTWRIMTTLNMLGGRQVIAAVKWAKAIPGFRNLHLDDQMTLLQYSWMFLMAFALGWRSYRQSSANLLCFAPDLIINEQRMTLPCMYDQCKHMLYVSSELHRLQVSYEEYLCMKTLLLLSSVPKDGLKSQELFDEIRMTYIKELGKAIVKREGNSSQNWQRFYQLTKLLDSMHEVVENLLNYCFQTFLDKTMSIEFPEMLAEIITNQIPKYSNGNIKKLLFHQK
How it was run: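 GR-bla HeLa cells (beta-lactamase reporter under glucocorticoid response element) were plated 4 h at 37 C/5% CO2, given compounds in DMSO, and incubated 18 h at 37 C. LiveBLAzer B/G FRET substrate was added for 2 h at room temperature, then fluorescence intensity read.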

[19] = target: Glucocorticoid receptor (Homo sapiens) (UniProt P04150); assay: qHTS assay to identify small molecule antagonists of the glucocorticoid receptor (GR) signaling pathway (AID 720692; active means well fitted inhibition curve with a large enough effect in the signal ratio in the repeat runs, not every such curve was filed as active; the % refers to the signal ratio)
How it was run: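 GR-bla HeLa cells (beta-lactamase reporter under glucocorticoid response element) were pre-plated 4 h at 37 C, treated with compounds plus 5 nM dexamethasone (final) for 18 h, then read by LiveBLAzer B/G FRET fluorescence after 2 h.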

[20] = target: Androgen receptor (Homo sapiens) (UniProt P10275); assay: qHTS assay to identify small molecule agonists of the androgen receptor (AR) signaling pathway (AID 743036; active means well fitted activation curve with a large enough effect in the signal ratio in the repeat runs, with a control signal flat, not every such curve was filed as active; the % refers to the signal ratio)
How it was run: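 Agonist activity was scored by beta-lactamase reporter fluorescence in stably transfected HEK293 cells exposed to compounds for 16 h at 37C and 5% CO2. Substrate loading took 2 h at room temperature.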
On the % scale 0 is the no-effect control and ±100 the full control effect.

CCCOCCOCCOCCO
inactive: outcome [1] | outcome [2] | outcome [3] | outcome [4] | outcome [5] | outcome [6] | outcome [7] | Potency [8] | Potency [9] | Potency [10] | Potency [11] | outcome [12] | Potency [13] | outcome [14] | outcome [15] | outcome [16]

C=CC(C)(O)CC/C=C(\C)CC (stereo not drawn)
inactive: outcome [1] | outcome [3] | outcome [4] | outcome [5] | outcome [6] | outcome [17] | outcome [7] | Potency [18] | outcome [19] | Potency [8] | Potency [9] | Potency [10] | Potency [11] | outcome [12] | outcome [15]

Cc1cccc(Nc2ccncc2S(=O)(=O)NC(=O)NC(C)C)c1
inactive: fluorescence, % of fluorescein [1] -0.12% [at 18.6 µM] | fluorescence, % of fluorescent control [2] -0.219% [at 18.6 µM] | activity change [3] -0.379% [at 18.6 µM] | fluorescence, % of fluorescent control [4] 0.257% [at 18.6 µM] | fluorescence, % of Rose Bengal [5] -0.0539% [at 18.6 µM] | fluorescence, % of fluorescent control [6] -0.124% [at 18.6 µM] | fluorescence, % of fluorescent control [7] -0.0073% [at 18.6 µM] | Potency [18] | outcome [19] | Potency [8] | Potency [9] | Potency [10] | Potency [11] | outcome [12] | outcome [15]

C[C@@H]1C[C@H]2[C@@H]3C[C@H](F)C4=CC(=O)C=C[C@]4(C)[C@@]3(F)[C@@H](O)C[C@]2(C)[C@@]1(O)C(=O)CO
inactive: fluorescence, % of fluorescein [1] 0.12% [at 18.6 µM] | fluorescence, % of fluorescent control [2] -0.0209% [at 18.6 µM] | activity change [3] 0.0847% [at 18.6 µM] | fluorescence, % of fluorescent control [4] -0.0134% [at 18.6 µM] | fluorescence, % of Rose Bengal [5] 0.414% [at 18.6 µM] | fluorescence, % of fluorescein control [17] 0.0581% [at 18.6 µM] | fluorescence, % of fluorescent control [7] -0.0249% [at 18.6 µM] | Potency [8] | outcome [15]

CCOC(=O)CC(CC(=O)OCC)(OC(C)=O)C(=O)OCC
inactive: outcome [1] | outcome [2] | outcome [3] | outcome [4] | outcome [5] | outcome [6] | outcome [7] | Potency [8] | Potency [10] | Potency [11] | outcome [12] | outcome [15]

CCNC(=O)NCCCOc1cccc(CN2CCCCC2)c1
inactive: outcome [1] | outcome [2] | outcome [3] | outcome [4] | outcome [5] | outcome [6] | outcome [7] | Potency [18] | Potency [8] | Potency [9] | Potency [10] | Potency [11] | outcome [12] | outcome [15]

O=S(=O)(O)CCO
inactive: outcome [1] | outcome [3] | outcome [4] | outcome [5] | outcome [6] | outcome [17] | outcome [7] | Potency [18] | outcome [19] | Potency [8] | Potency [9] | Potency [10] | Potency [11] | outcome [12] | outcome [15]

Cc1ccccc1N1CCN(CCc2nnc3n2CCCC3)CC1
inactive: outcome [1] | outcome [2] | outcome [3] | outcome [4] | outcome [5] | outcome [6] | outcome [7] | Potency [18] | outcome [19] | Potency [8] | Potency [9] | Potency [10] | outcome [12]

O=C(O)c1ccccc1C(=O)Nc1ccc(S(=O)(=O)Nc2nccs2)cc1
inactive: outcome [1] | outcome [2] | outcome [3] | outcome [4] | outcome [5] | outcome [6] | outcome [7] | Potency [18] | outcome [19] | Potency [8] | Potency [9] | Potency [10] | Potency [11] | outcome [12] | Potency [13] | outcome [20] | outcome [14] | outcome [15] | outcome [16]
